Records with an inconclusive call do not appear. Active and inactive are the calls of the source. Unless noted, calls follow the shape of the dose curve; as a rule, active = well fitted curve in the direction sought with a large enough effect in the repeat runs; inconclusive = weak or mixed curves; inactive = no such curve, though single readings can be large; an effect the other way counts as inactive or inconclusive.

Assay [1] is described as follows: qHTS assay to identify small molecule agonists of the NFkB signaling pathway - cell viability counter screen (AID 1159515; calls by dose curve; also: nearly all actives have a fitted effect of over 55% in size; also: potency is read from the fitted curve at half-maximal effect). A digest of the protocol: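 NFkB-bla ME-180 cells, 2,000/well, plated overnight at 37 C; compound added for 5 hr at 37 C. Viability read in the same wells as the bla reporter, by CellTiter-Glo luminescence after 30 min at room temperature.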

Assay [2] can be described thus: qHTS assay to identify small molecule agonists of the endoplasmic reticulum stress response signaling pathway (AID 1159516; active = well fitted activation curve with a large enough effect in the signal ratio in the repeat runs, not every such curve was filed as active; the % refers to the signal ratio; also: % is scaled to controls: 0 for no effect and ±100 for the full control effect). A digest of the protocol:
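CellSensor ESRE-bla HeLa cells, 1,500 per well, plated overnight, then exposed to compounds for 5 hr at 37 C. Beta-lactamase reporter read with LiveBLAzer B/G FRET substrate after 2 hr at room temperature, 405 nm excitation, 460 and 530 nm emission.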
Background: qHTS replaces the single test concentration by a dilution series.

Assay [3] is described as follows: qHTS assay to identify small molecule antagonists of the retinoid-related orphan receptor gamma (ROR-gamma) signaling pathway - cell viability counter screen (AID 1159520). Also: % is scaled to controls: 0 for no effect and ±100 for the full control effect; nearly all actives have a fitted effect of over 50% in size. In outline: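 Tet-on ROR gamma CHO cells (1,000/well) were plated 4 hr, given compounds in DMSO for 2 hr at 37 C, then induced with 1 uM final doxycycline for 16 hr. Viability was read as ATP by CellTiter-Glo luminescence after 30 min.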

The target in assay [4] is Nuclear receptor ROR-gamma (Homo sapiens) (UniProt P51449). The experiment in a line: qHTS assay to identify small molecule antagonists of the retinoid-related orphan receptor gamma (ROR-gamma) signaling pathway (AID 1159521; also: nearly all actives have a fitted effect of over 50% in size; also: potency is read from the fitted curve at half-maximal effect). A digest of the protocol: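 Cells were plated, rested 4 h at 37 C, exposed to compounds for 2 h, then given 1 uM final doxycycline hyclate to induce RORγ expression. After 16 h, ONE-Glo luminescence from the ROR response element reporter was measured.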

The nature of assay [5]: qHTS assay to identify small molecule agonists of the AP-1 signaling pathway - cell viability counter screen (AID 1159525; calls by dose curve; also: nearly all actives have a fitted effect of over 55% in size). A digest of the protocol:
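ME-180 AP-1-bla, 2500 cells/well, Opti-MEM + 0.5% dialyzed FBS; overnight 37 °C; cpd 15-pt titration, 5 h 37 °C; CellTiter-Glo 30 min RT; luminescence read; normalised to TOAB and DMSO controls.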

Assay [6] in a line: qHTS assay to identify small molecule antagonists of the retinoid acid receptor (RAR) signaling pathway - cell viability counter screen (AID 1159551). Also: % is scaled to controls: 0 for no effect and ±100 for the full control effect; nearly all actives have a fitted effect of over 35% in size. In outline:
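C3RL4 RARE-luciferase cells, 1,000/well, incubated overnight, then dosed with compound plus 1 uM retinol (final). After 6 hr at 37 C, viability read by CellTiter-Glo ATP luminescence following 30 min at room temperature.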

A short description of assay [7]: qHTS assay to identify small molecule antagonists of the retinoic acid receptor (RAR) signaling pathway (AID 1159552; also: nearly all actives have a fitted effect of over 50% in size; also: potency is read from the fitted curve at half-maximal effect). A digest of the protocol:
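Retinol at 1 uM final stimulated RARE-luciferase expression in C3RL4 cells exposed to test compounds for 6 hr at 37 C. Reduced luminescence, read 30 min after detection reagent, indicated pathway antagonism.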

The nature of assay [8]: qHTS assay to identify small molecule agonists of the retinoic acid receptor (RAR) signaling pathway (AID 1159553). Also: % is scaled to controls: 0 for no effect and ±100 for the full control effect. The following applies: C3RL4 RARE luciferase reporter, agonist, 6 h; activation: at 73.3 µM (top of the series) unless noted. A digest of the protocol:
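C3RL4 RARE-luciferase cells were seeded at 1,000/well and grown overnight at 37 C, then exposed to compounds for 6 hr at 37 C, 5% CO2. Luciferase reagent was added and luminescence was read after 30 min at room temperature.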

Assay [9] can be described thus: qHTS assay to identify small molecule agonists of the vitamin D receptor (VDR) signaling pathway - cell viability counter screen (AID 743224). Also: nearly all actives have a fitted effect of over 50% in size. Also: potency is read from the fitted curve at half-maximal effect. In outline:
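VDR-bla cells, 4 h after plating, exposed to compounds for 16 h at 37C; viability then read in the same wells as CellTiter-Glo luminescence after 30 min at room temperature, following the bla FRET read.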

Assay [10] can be described thus: qHTS assay to identify small molecule antagonists of the vitamin D receptor (VDR) signaling pathway - cell viability counter screen (AID 743225). Also: nearly all actives have a fitted effect of over 50% in size. Also: potency is read from the fitted curve at half-maximal effect. In outline: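 HEK293T VDR-bla; cpd + 1a,25-(OH)2D3 3 nM final, 16 h 37C/5% CO2; B/G FRET substrate 2 h RT; then CellTiter-Glo 30 min RT, luminescence.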
Assay [11] can be described thus: qHTS assay to identify small molecule agonists of the AP-1 signaling pathway (AID 1159526; calls by dose curve; also: % is scaled to controls: 0 for no effect and ±100 for the full control effect).
Assay [12] in a line: qHTS assay to identify small molecule agonists of the RXR signaling pathway - cell viability counter screen (AID 1159529). Also: nearly all actives have a fitted effect of over 50% in size. Also: potency is read from the fitted curve at half-maximal effect. A digest of the protocol:
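Steps: seed RXR-alpha-UAS-bla HEK 293T cells in assay medium containing 2% charcoal-stripped FBS; incubate 5 hr; add compounds in DMSO; incubate 16 hr at 37 C; after the bla read, add CellTiter-Glo and read luminescence at 30 min.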

Assay [13] is described as follows: qHTS assay to identify small molecule antagonists of the estrogen related receptor (ERR) signaling pathway - cell viability counter screen (AID 1224818). Also: % is scaled to controls: 0 for no effect and ±100 for the full control effect. In outline:
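ERR cells, 2,000 per well, compound added after 6 h and incubated 17.5 h at 37 C. Viability read by CellTiter-Fluor fluorescence after a further 30 min at 37 C.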

The nature of assay [14]: qHTS assay to identify small molecule antagonists of the estrogen related receptor (ERR) signaling pathway (AID 1224819). A digest of the protocol:
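ERR reporter cell line (NTP) plated at 2,000 cells/well, settled 6 h at 37C/5% CO2, then exposed to LOPAC compounds for 18 h at 37C. One-Glo luciferase luminescence read after 30 min at room temperature.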

The nature of assay [15]: qHTS assay to identify small molecule agonists of the estrogen related receptor (ERR) signaling pathway (AID 1224820). Also: % is scaled to controls: 0 for no effect and ±100 for the full control effect. In outline:
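Cells: ERR line from NTP, 2,000/well. Pre-incubation 6 h, 37 C/5% CO2. Compound (DMSO) pin transfer, 18 h 37 C. One-Glo, 30 min RT, luminescence.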

The subject of assay [16] is estrogen-related receptor alpha (ERRalpha) with PGC-1alpha coactivator, human. The experiment in a line: qHTS assay to identify small molecule antagonists of the estrogen related receptor signaling pathway with the pleiotropic PPARgamma coactivator (PGC) (AID 1224821; calls by dose curve). In outline:
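Luminescent read-out (One-Glo, 30 min at room temperature) following 18 h treatment of PGC/ERR cells at 37 C with compounds delivered in DMSO. Cells had settled 6 h at 37 C/5% CO2 before dosing.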

Assay [17] can be described thus: qHTS assay to identify small molecule antagonists of the estrogen related receptor signaling pathway with the pleiotropic PPARgamma coactivator (PGC) cell viability counter screen (AID 1224822; also: % is scaled to controls: 0 for no effect and ±100 for the full control effect). In outline:
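PGC/ERR cells rested 6 h, then compound-treated 17.5 h at 37 C. CellTiter-Fluor added for 30 min at 37 C, viability measured by fluorescence intensity.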

Assay [18] can be described thus: qHTS assay to identify small molecule agonists of the estrogen related receptor signaling pathway with the pleiotropic PPARgamma coactivator (PGC) (AID 1224823). Also: % is scaled to controls: 0 for no effect and ±100 for the full control effect. In outline:
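Steps: plate PGC/ERR cells at 2,000 cells/well; incubate 6 h, 37 C/5% CO2; pin-transfer compounds (DMSO); incubate 18 h, 37 C; add One-Glo; 30 min RT; read luminescence.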

Assay [19] concerns the target Retinoic acid receptor RXR-alpha (Homo sapiens) (UniProt P19793). The experiment in a line: qHTS assay to identify small molecule agonists of the RXR signaling pathway (AID 1159527; calls by dose curve; also: % is scaled to controls: 0 for no effect and ±100 for the full control effect; nearly all actives have a fitted effect of over 35% in size). In outline: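 Cells plated at 2,000/well, rested 5 hr at 37 C, pin-dosed with DMSO compound solutions, incubated 16 hr, then loaded with B/G FRET substrate for 2 hr at RT before dual-emission fluorescence reading.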

Sequence of Retinoic acid receptor RXR-alpha (Homo sapiens) (P19793 whole entry, looked up): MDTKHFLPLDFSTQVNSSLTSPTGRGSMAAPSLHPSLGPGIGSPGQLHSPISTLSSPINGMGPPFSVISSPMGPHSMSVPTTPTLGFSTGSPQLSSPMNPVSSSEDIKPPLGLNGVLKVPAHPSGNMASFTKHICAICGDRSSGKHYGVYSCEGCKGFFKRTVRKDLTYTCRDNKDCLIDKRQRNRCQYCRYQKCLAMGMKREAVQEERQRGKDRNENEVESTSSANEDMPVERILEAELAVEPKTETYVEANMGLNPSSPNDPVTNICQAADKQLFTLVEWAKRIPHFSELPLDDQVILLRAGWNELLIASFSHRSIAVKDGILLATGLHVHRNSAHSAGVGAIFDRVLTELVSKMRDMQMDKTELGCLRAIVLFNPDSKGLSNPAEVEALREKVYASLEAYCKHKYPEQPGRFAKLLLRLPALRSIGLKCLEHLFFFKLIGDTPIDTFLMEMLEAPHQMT

`CCc1oc2ccccc2c1C(=O)c1cc(I)c(O)c(I)c1`: the Potency result in assay [1], in assay [2], in [3], in assay [5], in assay [6] and in assay [7] was “inactive” throughout. Also, the Potency result in [8] is “inactive”. Besides, the Potency in [4] is 11.9 µM (active).
Regarding `CC[N+](CC)(CC)CCOc1ccc(/C=C/c2ccccc2)cc1`, the Potency entry in [9], in assay [10], in assay [1], in [2], in [3] and in assay [11] was “inactive” each time. The Potency entry in assay [12], in assay [6], in assay [8] and in assay [17] was “inactive” each time. Further, the outcome in [13], in assay [15] and in [18] was inactive. In addition, the results for the Potency in [14] and in assay [16] were 8.74 µM (active) and 12.3 µM (active), respectively.
As to `O=C(O)c1cccc(C(F)(F)F)c1`, the Potency entry in [9], in [1], in [2], in assay [3], in assay [5] and in assay [11] was “inactive” in each case. Moreover, the Potency result in assay [12] and in [6] was “inactive” in each case.
Take `C=C(CC)C(=O)c1ccc(OCC(=O)O)c(Cl)c1Cl`: the Potency entry in assay [9], in [10], in assay [1], in assay [2], in assay [3] and in assay [5] was “inactive” each time. In addition, in assay [6], the Potency entry was “inactive”. In addition, the figures for the Potency in assay [4] and in [7] were 54.1 µM (active) and 48.2 µM (active), respectively.
As for `CC1=CCC(=C(C)C)CC1`, the Potency entry in assay [9], in [10], in [1], in assay [2], in assay [3] and in assay [5] was “inactive” each time. Besides, the Potency entry in assay [11], in assay [19], in assay [12] and in [6] was “inactive” in each case.
`CC1(C)[C@@H](O)CC[C@]2(C)[C@H]3C(=O)C=C4[C@@H]5C[C@@](C)(C(=O)O)CC[C@]5(C)CC[C@@]4(C)[C@]3(C)CC[C@@H]12`: the Potency entry in assay [1], in [2], in [4], in assay [19] and in [6] was “inactive” throughout.
Consider `CC(C)(C)NSc1nc2ccccc2s1`, for which the Potency result in assay [9], in assay [1], in assay [2], in assay [3], in assay [4] and in assay [5] was “inactive” in each case. The Potency entry in [6] was “inactive”. Moreover, in assay [8], the activation is 7.05% [at 94.8 µM] (active).
Turning to `Nc1nc(-c2ccccc2)cs1`, the Potency entry in [9], in assay [10], in [1], in assay [2], in [3] and in assay [5] was “inactive” throughout. For the same molecule, the Potency result in assay [19] and in assay [12] was “inactive” in each case.
Take `CCN1C(=O)c2ccccc2C1Nc1ccc(OCCN2CCCCC2)cc1` (configuration not stated): the Potency result in assay [9], in assay [10], in assay [1], in assay [2], in [3] and in assay [5] was “inactive” in each case. The Potency entry in assay [11], in [19], in assay [12], in assay [6] and in [8] was “inactive” in each case.
Take `CN1CCC[C@@H]1CCO[C@](C)(c1ccccc1)c1ccc(Cl)cc1`: the Potency is 21.3 µM (active) in [1] and 8.49 µM (active) in assay [12]. In addition, the Potency result in assay [2], in assay [3], in assay [5] and in [6] was “inactive” each time.
Consider `O=C1CCc2ccc(OCCCCN3CCN(c4cccc(Cl)c4Cl)CC3)cc2N1`, for which the figures for the Potency in [9], in assay [10] and in [1] were 11.9 µM (active), 10.7 µM (active) and 26.8 µM (active), respectively. Moreover, the Potency result in assay [2], in assay [3], in [5], in [6], in assay [7] and in [8] was “inactive” throughout.

The values above are taken from PubChem BioAssay (Tox21).
